The full ranking holds about 68,000 sequences; the median of “fluorescence intensity (a.u.)” is about 9,100, and the highest 2% start at about 16,000. The list comes from a sample in which the highest values are over-represented; it also holds similar and randomly drawn sequences.

Chain of OsWRKY34 (Q0JBA9 entry or part of it): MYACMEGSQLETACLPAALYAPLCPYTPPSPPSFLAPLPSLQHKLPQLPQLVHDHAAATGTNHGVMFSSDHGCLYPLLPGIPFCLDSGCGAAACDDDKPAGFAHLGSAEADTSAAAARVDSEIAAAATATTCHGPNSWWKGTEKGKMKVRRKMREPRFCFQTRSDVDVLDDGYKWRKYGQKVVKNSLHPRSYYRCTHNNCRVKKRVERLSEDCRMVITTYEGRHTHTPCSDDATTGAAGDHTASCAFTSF

For the experiment, the target named is OsWRKY34 (Oryza sativa, UniProt Q0JBA9 1-250). Nature of the experiment: protein-binding microarray (RPBM); PBS, 2% BSA, 51.3 ng/ul salmon testes DNA, 50 uM zinc acetate, 200 nM TF, 25 C, 1 h; high values mean tight binding. The conditions noted are these: protein: recombinant; tags: N-terminal polyhistidine and DsRed monomer fusion (pET32a); label: CyDye5-dUTP incorporated in the synthesized complementary strand; 3' TTTTT single-stranded linker to array surface; dsDNA, one strand shown. A digest of the protocol:
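Ni–NTA purification followed expression in E. coli BL21-CodonPlus of transcription factors fused N-terminally to a polyhistidine tag and DsRed. At 200 nM in PBS with 2% BSA, salmon testes DNA and 50 µM zinc acetate, the protein was incubated for 1 h at 25 °C with a custom Agilent array that had been primer-extended with Cy5-dUTP and blocked with 2% BSA. After washing, the array was read on an Axon 4000B scanner. The binding signal is per-feature fluorescence intensity in arbitrary units.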
“TGCAATTCGTACTTTTTCCTACAATTAAACAGCTACATGTCGGAGTCACCTAGTGCAG”: the binding signal was 9500 fluorescence intensity (a.u.).
With “GGCGGCGGCGGCGGCGGTGGTGGTGAGGAGGAGGAGGAGGCGGAGTCACCTAGTGCAG”, the binding signal was 10700 fluorescence intensity (a.u.).
As to “GTTGTGGGTTTTCGTATTTAATGTTTGACTGTCTATTTTACGGAGTCACCTAGTGCAG”, the binding signal was 17300 fluorescence intensity (a.u.).
To “GGCTGGTTTGGTTGGTTGAGAATACCTTTTCTTTTTCCTTCGGAGTCACCTAGTGCAG” belongs 29100 fluorescence intensity (a.u.); to “GTCATTGTTTGGAGTGGAGTTTTGCTTAGATTAATCTGTCCGGAGTCACCTAGTGCAG”, 8860 fluorescence intensity (a.u.); to “ATACTCGCTCCGTGTTTTAATATATGACGCTGTTGATTTTCGGAGTCACCTAGTGCAG”, 12700 fluorescence intensity (a.u.).
Turning to “CGCTCGGCGGTGAGGTGGAGGTGGAGGTGGGTGGGAGATGCGGAGTCACCTAGTGCAG”, the binding signal was 12900 fluorescence intensity (a.u.).
On to “GCTATGTAATGTCCCATCCGTGCTGTATAGTTTGGGTTTTCGGAGTCACCTAGTGCAG”, for which the binding signal was 17200 fluorescence intensity (a.u.).
Turning to “GTTTCAAAATATTTGACACCGTTGACTTTTTAGTACGTGTCGGAGTCACCTAGTGCAG”, the binding signal is 19100 fluorescence intensity (a.u.).
With “CTTCTGCTCTCTAGCTAGCCTTCTTCCTATTGGAAGCTTCCGGAGTCACCTAGTGCAG”, the binding signal is 9230 fluorescence intensity (a.u.).
For the sequence “TATTAGTGTTTTATTTTCACCGGTTAATATTTTTGTTCTTCGGAGTCACCTAGTGCAG”, the binding signal was 8880 fluorescence intensity (a.u.).
“ATTTTGTTTCTCCTTGGTTGGTTTTGCTTCACCTAGATCACGGAGTCACCTAGTGCAG”: the binding signal is 11200 fluorescence intensity (a.u.).
“AGTGGATGAGTTTGAGTTTTAGGATTTAGTGGGGTATTATCGGAGTCACCTAGTGCAG”: the binding signal was 15100 fluorescence intensity (a.u.).
To “CGAGTGACGAGGTCTTGGGTTGGGGTAGGGGTGGGATGAGCGGAGTCACCTAGTGCAG” belongs 19900 fluorescence intensity (a.u.); to “ATACTCCCTTCGTTTCGAAATGTTTGACGCCGTTGACTTTCGGAGTCACCTAGTGCAG”, 14300 fluorescence intensity (a.u.).
To “CGCCGCCACCGCGACTCCTCGCATTCGTCCCCACCACATCCGGAGTCACCTAGTGCAG” belongs 9990 fluorescence intensity (a.u.); to “GACAATTTCTTTTTCCGATGGGATTTTAGTTTTTTGTTTTCGGAGTCACCTAGTGCAG”, 9700 fluorescence intensity (a.u.); to “GGGTATTTTTTAAGTAGCTAGGTGTATAATTAAATTAGTTCGGAGTCACCTAGTGCAG”, 8760 fluorescence intensity (a.u.).
To “GAGGGCGGAGGAGGTGGTGAGGGAGGAGGTGCGGAGGCTGCGGAGTCACCTAGTGCAG” belongs 8320 fluorescence intensity (a.u.).
With “ACACAGCCACACACCAACATGCCCTTCAGGTCTTCACACTCGGAGTCACCTAGTGCAG”, the binding signal was 9550 fluorescence intensity (a.u.).
In the case of “GTTGAAGTTTTTGGCAGGGGTTAGTTTCGAAATAAGTTTTCGGAGTCACCTAGTGCAG”, the binding signal is 8170 fluorescence intensity (a.u.).
To “TCTAGGGTTAGGGTTTCGTGATTTTTGGTTTTTTATTTTTCGGAGTCACCTAGTGCAG” belongs 16900 fluorescence intensity (a.u.); to “CCTTCGCTCGCCACGTGGCAGCCGCTAGTCCTTATCGCCGCGGAGTCACCTAGTGCAG”, 10300 fluorescence intensity (a.u.); to “AATTCGGGGTTTGGGGCCGCGGAGGGGTGCTTACGTGAGTCGGAGTCACCTAGTGCAG”, 15100 fluorescence intensity (a.u.).
Regarding “CTGAGAATTTAGGACCTGATCACTTTTATGACATTTTCAACGGAGTCACCTAGTGCAG”, the binding signal is 8610 fluorescence intensity (a.u.).
Regarding “GCTGTTTGACTTTTTCTTAATTAAGCTTCTTTATGTTTGACGGAGTCACCTAGTGCAG”, the binding signal was 19700 fluorescence intensity (a.u.).
As for “TTTTTTTTTTATCCGTCCCTACTCCTCGCACCTTAAAAATCGGAGTCACCTAGTGCAG”, the binding signal was 10300 fluorescence intensity (a.u.).
Take “AACATATAAACTCAAATCTCCAATTGTTTCCGCTACAAATCGGAGTCACCTAGTGCAG”: the binding signal was 8100 fluorescence intensity (a.u.).
To “TGGCTCCTTTTAAGTTATTCTTCCCAAACAGACATGATTTCGGAGTCACCTAGTGCAG” belongs 8660 fluorescence intensity (a.u.); to “GAGTAGAGGTGGGAGGAAGCGGTGGTGTGGTGGGGTGGGGCGGAGTCACCTAGTGCAG”, 22100 fluorescence intensity (a.u.); to “TCGGGGCGGGTCTGGGAGGGCTTGCGCTTGACACGGACGACGGAGTCACCTAGTGCAG”, 17200 fluorescence intensity (a.u.).
Regarding “GGTTGTGTTCTTGTTGGCGAGGAGGAGAGAGGGGTGGGGTCGGAGTCACCTAGTGCAG”, the binding signal is 14700 fluorescence intensity (a.u.).
Regarding “ATTTTAATATTTGACGCCGTTGACTTTTTGTATGTTTGACCGGAGTCACCTAGTGCAG”, the binding signal is 42500 fluorescence intensity (a.u.).
Take “TCACCTGATCAAGTACGCGTTTTTGGCCCTCAAAAGTATTCGGAGTCACCTAGTGCAG”: the binding signal was 8120 fluorescence intensity (a.u.).
As to “GTGTTTGGTTGGGTAATTTTGCAGGTGTTGCTCGTCAATTCGGAGTCACCTAGTGCAG”, the binding signal was 10200 fluorescence intensity (a.u.).
As for “AGGGGTGCTAATTGAGCCTATTTCGGGTGGGGCTCACTGACGGAGTCACCTAGTGCAG”, the binding signal is 15300 fluorescence intensity (a.u.).
On to “ATTTTGCATGGGGCATGTGTGAAGTGTCCTACTAAATTTTCGGAGTCACCTAGTGCAG”, for which the binding signal was 9350 fluorescence intensity (a.u.).
With “AAGACGAATGATCAAACACGTACTAAAAAAGTCAACGGTGCGGAGTCACCTAGTGCAG”, the binding signal was 11600 fluorescence intensity (a.u.).
On to “ATAAGACGAACGGTTAAAAATGTGCCAAAAAGTCAACGGCCGGAGTCACCTAGTGCAG”, for which the binding signal was 9640 fluorescence intensity (a.u.).
With “TACTGTTGCTGCTAGTTCACCATTTGCGCATTTCCTCTTCCGGAGTCACCTAGTGCAG”, the binding signal is 11700 fluorescence intensity (a.u.).
To “ACAGCTCTGCTCAACCTTGCCATCTCGATCAATCGATCCTCGGAGTCACCTAGTGCAG” belongs 11400 fluorescence intensity (a.u.); to “GCAATTTTTTACGCCCACACGACTGTCCGAGAGCAATATGCGGAGTCACCTAGTGCAG”, 8170 fluorescence intensity (a.u.).

The values are drawn from paper PMC7819943, “Rice protein-binding microarrays: a tool to detect cis-acting elements near promoter regions in rice”.
